± gives the standard deviation of the averaged measurements.
test system: human monocyte-derived macrophages (polarized); test: cell shape (eccentricity) Z-score vs DMSO control; higher = more elongated, M2-like morphology; conditions: 5 µM; 24 h; macrophage state: M1-polarized (IFNg + TNFa), cytokines present during treatment
Protocol: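 Primary-screen hits were rescreened on polarized hMDMs with the differentiating cytokines (IL-4 + IL-13 or IFNg + TNFa) kept in the medium during treatment with compound at 5 uM for 24 h. The eccentricity Z-score vs DMSO wells is averaged over experiments.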

| SMILES | cell shape (Z-score) |
| --- | --- |
| CCN(CC)C(=S)SSC(=S)N(CC)CC | -3.98 |
| O=C(/C=C/c1cccc(S(=O)(=O)Nc2ccccc2)c1)NO | -3.19 |
| CCC[C@H](N[C@@H](C)C(=O)N1[C@H](C(=O)O)C[C@@H]2CCCC[C@@H]21)C(=O)OCC | -1.48 |
| O=C(Nc1ccc(OC(F)(F)F)cc1)c1sccc1NCc1ccnc2ccccc12 | 3.81 |
| Nc1nc2c(ncn2COCCO)c(=O)[nH]1 | -5.79 |
| NC(=O)Nc1sc(-c2ccc(F)cc2)cc1C(N)=O | 7.48 |
| Nc1nc(Nc2ccc3c(c2)CCC(N2CCCC2)CC3)nn1-c1cc2c(nn1)-c1ccccc1CCC2 (stereo not given) | -4.94 |
| CCOc1cc2ncc(C#N)c(Nc3ccc(OCc4ccccn4)c(Cl)c3)c2cc1NC(=O)/C=C/CN(C)C | 0.0624 |
| CCCCCCN(CCCCCC)C(=O)Cc1c(-c2ccc(F)cc2)[nH]c2ccccc12 | -4.11 |
| CC[C@H]1OC(=O)[C@H](C)[C@@H](O[C@H]2C[C@@](C)(OC)[C@@H](O)[C@H](C)O2)[C@H](C)[C@@H](O[C@@H]2O[C@H](C)C[C@H](N(C)C)[C@H]2O)[C@](C)(O)C[C@@H](C)C(=O)[C@H](C)[C@@H](O)[C@]1(C)O | -5.37 |
| Nc1nc2ccc(OC(F)(F)F)cc2s1 | -5.46 |
| CNC(=O)c1cc(Oc2ccc(NC(=O)Nc3ccc(Cl)c(C(F)(F)F)c3)c(F)c2)ccn1 | 12.1 |
| COC(=O)C(CCCN=C(N)N)NC(=O)CCCc1c(-c2ccccc2)[nH]c2c(F)cc(F)cc12 (stereo not given) | 0.683 |
| COc1cc(C(=O)N2CCC(N3CCN(C)CC3)CC2)ccc1Nc1ncc2c(n1)N(C)c1ccccc1C(=O)N2C | -5.99 |
| CC(C)c1ccccc1Cc1cc(C(=O)Nc2ccc(S(=O)(=O)c3ccccc3C(C)(C)C)cc2)c(O)c(O)c1O | -2.24 |
| CC1(C)C(=O)C=CC2(C)C1C=CC1(C)C2CCC2(C)C(c3ccoc3)OC(=O)C3OC312 (stereo not given) | -1.04 |
| Cc1nc(Nc2ncc(C(=O)Nc3c(C)cccc3Cl)s2)cc(N2CCN(CCO)CC2)n1 | 19.8 |
| CC(C)(C)OC(=O)Nc1ccc(-c2cc(C(=O)NCCCCCCC(=O)NO)no2)cc1 | -0.14 |
| CC(C)(C)c1nc(-c2cccc(NS(=O)(=O)c3c(F)cccc3F)c2F)c(-c2ccnc(N)n2)s1 | -2.77 |
| C/C=C/c1ccc2c(c1)O[C@@H](CN(C)C(=O)c1ccccc1)[C@@H](C)CN([C@@H](C)CO)S2(=O)=O | -5.32 |
| CC(C)n1cnc2c(NCc3ccccc3)nc(NCCO)nc21 | 0.237 |
| O=C(Cc1ccc(-c2ccc(OCCN3CCOCC3)cc2)cn1)NCc1ccccc1 | 9.67 |
| O=C(NCCN1CCCCC1)c1ccc(I)cc1 | 6.46 |
| O=c1ncccn1[C@@H]1O[C@H](CO)[C@@H](O)[C@H]1O | -0.513 |
| Nc1ncnc2n[nH]c(Nc3ccc(F)cc3)c12 | 3.71 |

same assay, conditions: 5 µM; 24 h; macrophage state: M2-polarized (IL-4 + IL-13), cytokines present during treatment

| SMILES | cell shape (Z-score) |
| --- | --- |
| Cc1cc(C(C)(C)CC(C)(C)C)ccc1OCCOCC[N+](C)(C)Cc1ccccc1 | -3.9 |
| CC1=CC[C@@]2(C)CC[C@@](O)(C(C)C)[C@@H]2[C@@H](O)C1 | -2.34 ± 1.2 |
| C[C@@H]1O[C@@H](O[C@@H]2[C@@H](O)[C@H](OC(=O)[C@]34CCC(C)(C)CC3C3=CCC5[C@@]6(C)CC[C@H](OC7OC(CO)C(OC8OCC(O)C(O)C8O)C(O)C7O)C(C)(C)C6CC[C@@]5(C)[C@]3(C)CC4O)O[C@H]2CO)[C@H](O)[C@H](O)[C@H]1O[C@H]1OC[C@](O)(CO)[C@H]1O (stereo not given in full) | -4.86 |
| CCCC[C@@H](O)c1cc(OC)cc(=O)o1 | -3.33 |
| CC(Nc1nc(N2CCCC2)nc2ccccc12)c1ccccc1 (stereo not given) | -11.8 |
| CCOc1nc2cccc(C(=O)OC(C)OC(=O)OC3CCCCC3)c2n1Cc1ccc(-c2ccccc2-c2nn[nH]n2)cc1 (stereo not given) | -2.81 |
| O=C1c2ccccc2C(Cc2ccnc(F)c2)(Cc2ccnc(F)c2)c2ccccc21 | 1.79 |
| Cc1ccc(O)c(N=Nc2ccccc2)n1 | -1.32 |
| Cc1cc2nc3c(=O)[nH]c(=O)nc-3n(C)c2cc1C=O | 6.26 |
| O=C(O)Cc1nn(Cc2ccc(Br)cc2F)c(=O)c2ccccc12 | -1.61 |
| O=C(Nc1ccc([N+](=O)[O-])cc1Cl)c1cc(Cl)ccc1O [Niclosamide.2mM] | -6.52 |
| C=C1C(=O)OC2CC3(C)CCC=C(CO)C3CC12 (stereo not given) | -5.59 |
| COCCCOc1ccnc(C[S+]([O-])c2nc3ccccc3[nH]2)c1C (stereo not given) | 1.52 |
| CC[C@@]1(O)C(=O)OCc2c1cc1n(c2=O)Cc2cc3c([N+](=O)[O-])cccc3nc2-1 | -14.4 |
| O=C(Nc1ccc([N+](=O)[O-])cc1Cl)c1cc(Cl)ccc1O | -8.05 |
